Experiment [1] deals with Focal adhesion kinase 1 (Homo sapiens) (UniProt Q05397). The note with it: at 10 µM.
The target in experiment [2] is Fibroblast growth factor receptor 1 (Homo sapiens) (UniProt P11362). Conditions: at 1 µM.
For experiment [3] the target is unchanged. The note with it: at 10 µM.
The target in experiment [4] is Fibroblast growth factor receptor 2 (Homo sapiens) (UniProt P21802). The note with it: at 1 µM.
For experiment [5] the target is unchanged. Conditions: at 10 µM.
The target in experiment [6] is Fibroblast growth factor receptor 3 (Homo sapiens) (UniProt P22607). The note with it: at 1 µM.
Experiment [7] shares this target. Conditions: at 10 µM.
Experiment [8] has as its target Fibroblast growth factor receptor 4 (Homo sapiens) (UniProt P22455). The note with it: at 1 µM.
Experiment [9] has the same target. Conditions: at 10 µM.
Experiment [10] concerns the target Tyrosine-protein kinase Fer (Homo sapiens) (UniProt P16591). Conditions: at 1 µM.

One may read the residual activity as the signal under treatment as a percentage of the control signal.

Chain of Fibroblast growth factor receptor 2 (Homo sapiens) (P21802 22-821 limits assumed): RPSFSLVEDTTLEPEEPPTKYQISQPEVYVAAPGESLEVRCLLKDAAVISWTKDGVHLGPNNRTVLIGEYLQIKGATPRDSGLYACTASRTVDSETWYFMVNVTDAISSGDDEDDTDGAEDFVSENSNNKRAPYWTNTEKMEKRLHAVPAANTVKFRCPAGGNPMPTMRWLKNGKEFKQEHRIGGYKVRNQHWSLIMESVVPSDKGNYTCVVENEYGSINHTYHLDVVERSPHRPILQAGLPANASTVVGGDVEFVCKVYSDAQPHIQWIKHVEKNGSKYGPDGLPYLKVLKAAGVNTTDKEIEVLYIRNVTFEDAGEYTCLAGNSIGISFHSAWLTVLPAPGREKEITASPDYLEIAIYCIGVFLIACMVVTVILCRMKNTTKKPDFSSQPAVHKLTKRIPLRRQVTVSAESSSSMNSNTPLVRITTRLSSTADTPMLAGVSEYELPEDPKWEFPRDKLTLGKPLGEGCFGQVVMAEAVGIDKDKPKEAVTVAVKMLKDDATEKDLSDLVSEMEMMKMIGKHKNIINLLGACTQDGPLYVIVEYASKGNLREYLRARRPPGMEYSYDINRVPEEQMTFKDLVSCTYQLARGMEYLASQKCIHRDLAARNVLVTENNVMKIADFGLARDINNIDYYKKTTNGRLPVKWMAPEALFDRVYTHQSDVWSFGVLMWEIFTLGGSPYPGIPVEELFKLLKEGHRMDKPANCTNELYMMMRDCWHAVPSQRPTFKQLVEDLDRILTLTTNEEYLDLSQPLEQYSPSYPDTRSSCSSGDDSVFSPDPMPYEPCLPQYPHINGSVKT
Chain of Fibroblast growth factor receptor 1 (Homo sapiens) (P11362 22-822 limits assumed): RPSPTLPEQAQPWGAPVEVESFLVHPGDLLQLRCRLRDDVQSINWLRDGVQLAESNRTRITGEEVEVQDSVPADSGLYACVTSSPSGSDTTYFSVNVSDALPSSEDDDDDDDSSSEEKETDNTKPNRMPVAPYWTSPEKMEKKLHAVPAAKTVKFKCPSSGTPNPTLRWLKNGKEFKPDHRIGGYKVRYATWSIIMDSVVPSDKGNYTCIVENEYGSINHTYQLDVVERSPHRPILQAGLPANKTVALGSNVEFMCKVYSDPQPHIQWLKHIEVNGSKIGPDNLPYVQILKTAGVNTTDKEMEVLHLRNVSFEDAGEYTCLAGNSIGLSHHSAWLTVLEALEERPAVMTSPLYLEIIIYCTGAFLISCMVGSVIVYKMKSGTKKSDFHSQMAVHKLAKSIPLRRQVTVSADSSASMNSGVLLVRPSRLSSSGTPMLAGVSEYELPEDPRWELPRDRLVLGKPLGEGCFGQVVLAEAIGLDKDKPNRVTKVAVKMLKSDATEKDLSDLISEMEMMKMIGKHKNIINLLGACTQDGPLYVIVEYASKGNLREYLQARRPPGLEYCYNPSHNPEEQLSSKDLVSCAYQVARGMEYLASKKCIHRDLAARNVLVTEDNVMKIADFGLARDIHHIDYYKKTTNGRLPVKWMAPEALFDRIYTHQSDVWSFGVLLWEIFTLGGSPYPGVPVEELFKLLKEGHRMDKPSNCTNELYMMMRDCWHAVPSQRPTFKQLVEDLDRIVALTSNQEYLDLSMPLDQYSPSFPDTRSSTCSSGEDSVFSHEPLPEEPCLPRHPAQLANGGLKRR
Chain of Focal adhesion kinase 1 (Homo sapiens) (Q05397 2-1052 limits assumed): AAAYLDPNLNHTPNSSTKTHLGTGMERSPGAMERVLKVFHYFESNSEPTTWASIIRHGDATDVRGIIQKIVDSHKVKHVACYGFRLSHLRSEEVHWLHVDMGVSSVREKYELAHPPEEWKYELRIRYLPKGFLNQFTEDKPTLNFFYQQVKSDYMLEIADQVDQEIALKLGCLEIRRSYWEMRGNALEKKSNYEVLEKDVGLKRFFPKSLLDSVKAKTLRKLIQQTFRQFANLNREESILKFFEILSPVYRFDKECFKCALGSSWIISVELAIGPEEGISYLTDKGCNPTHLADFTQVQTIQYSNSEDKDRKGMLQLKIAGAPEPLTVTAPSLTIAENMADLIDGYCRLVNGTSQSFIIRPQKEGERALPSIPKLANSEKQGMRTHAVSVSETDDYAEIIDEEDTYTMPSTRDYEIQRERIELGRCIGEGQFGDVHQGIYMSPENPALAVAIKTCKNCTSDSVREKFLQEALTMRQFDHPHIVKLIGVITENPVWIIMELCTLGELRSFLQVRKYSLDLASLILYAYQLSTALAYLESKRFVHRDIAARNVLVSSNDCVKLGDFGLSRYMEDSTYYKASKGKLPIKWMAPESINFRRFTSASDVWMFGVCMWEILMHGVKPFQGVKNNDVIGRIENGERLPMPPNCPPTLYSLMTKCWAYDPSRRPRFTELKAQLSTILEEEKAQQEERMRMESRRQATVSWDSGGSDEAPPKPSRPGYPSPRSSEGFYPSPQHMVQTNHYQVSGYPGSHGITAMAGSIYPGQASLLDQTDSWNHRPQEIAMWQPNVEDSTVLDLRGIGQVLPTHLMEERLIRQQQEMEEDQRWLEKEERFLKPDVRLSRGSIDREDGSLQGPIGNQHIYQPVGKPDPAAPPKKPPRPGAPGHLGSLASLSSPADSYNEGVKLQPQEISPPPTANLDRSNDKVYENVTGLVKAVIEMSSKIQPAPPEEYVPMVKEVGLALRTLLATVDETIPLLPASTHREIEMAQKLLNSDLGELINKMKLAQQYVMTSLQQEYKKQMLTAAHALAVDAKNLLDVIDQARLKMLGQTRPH
Chain of Fibroblast growth factor receptor 4 (Homo sapiens) (P22455 22-802 limits assumed): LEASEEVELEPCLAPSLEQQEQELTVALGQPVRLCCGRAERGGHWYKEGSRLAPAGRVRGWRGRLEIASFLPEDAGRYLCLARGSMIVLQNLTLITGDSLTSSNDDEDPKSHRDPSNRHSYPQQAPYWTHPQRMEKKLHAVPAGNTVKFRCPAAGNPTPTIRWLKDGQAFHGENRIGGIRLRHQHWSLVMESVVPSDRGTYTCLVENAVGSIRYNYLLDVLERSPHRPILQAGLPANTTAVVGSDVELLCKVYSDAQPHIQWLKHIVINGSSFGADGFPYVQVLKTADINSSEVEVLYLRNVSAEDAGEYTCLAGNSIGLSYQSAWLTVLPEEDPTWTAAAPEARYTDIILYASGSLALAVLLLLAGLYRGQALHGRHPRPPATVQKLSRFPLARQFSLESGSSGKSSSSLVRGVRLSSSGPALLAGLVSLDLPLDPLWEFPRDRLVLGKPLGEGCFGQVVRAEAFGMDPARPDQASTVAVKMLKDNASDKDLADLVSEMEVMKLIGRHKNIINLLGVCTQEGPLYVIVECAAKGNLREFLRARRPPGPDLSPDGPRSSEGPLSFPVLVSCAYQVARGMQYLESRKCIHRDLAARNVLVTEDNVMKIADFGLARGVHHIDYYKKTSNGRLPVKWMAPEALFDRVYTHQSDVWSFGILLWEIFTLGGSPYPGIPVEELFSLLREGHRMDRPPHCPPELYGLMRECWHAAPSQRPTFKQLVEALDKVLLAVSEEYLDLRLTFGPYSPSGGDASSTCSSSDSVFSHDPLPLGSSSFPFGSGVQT
Chain of Tyrosine-protein kinase Fer (Homo sapiens) (P16591 whole entry, looked up): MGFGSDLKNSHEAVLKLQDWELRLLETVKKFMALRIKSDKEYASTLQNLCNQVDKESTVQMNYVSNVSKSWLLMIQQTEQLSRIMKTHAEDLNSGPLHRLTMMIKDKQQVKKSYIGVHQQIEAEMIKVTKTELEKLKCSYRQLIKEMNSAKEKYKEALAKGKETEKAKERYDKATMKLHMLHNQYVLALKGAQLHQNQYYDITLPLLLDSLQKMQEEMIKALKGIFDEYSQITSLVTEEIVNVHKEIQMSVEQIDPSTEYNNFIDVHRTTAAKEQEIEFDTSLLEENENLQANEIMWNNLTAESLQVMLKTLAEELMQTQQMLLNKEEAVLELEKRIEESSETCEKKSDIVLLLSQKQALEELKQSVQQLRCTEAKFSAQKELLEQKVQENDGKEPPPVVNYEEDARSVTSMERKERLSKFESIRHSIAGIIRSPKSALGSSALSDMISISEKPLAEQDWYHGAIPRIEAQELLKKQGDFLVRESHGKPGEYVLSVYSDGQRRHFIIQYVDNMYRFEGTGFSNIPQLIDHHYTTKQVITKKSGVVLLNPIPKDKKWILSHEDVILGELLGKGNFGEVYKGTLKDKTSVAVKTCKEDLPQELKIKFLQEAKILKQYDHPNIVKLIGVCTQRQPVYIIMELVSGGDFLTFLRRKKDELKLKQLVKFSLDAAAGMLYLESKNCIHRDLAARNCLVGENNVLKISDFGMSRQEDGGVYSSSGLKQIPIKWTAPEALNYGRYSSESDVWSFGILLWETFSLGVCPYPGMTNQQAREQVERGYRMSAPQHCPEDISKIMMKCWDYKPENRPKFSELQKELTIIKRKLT
Chain of Fibroblast growth factor receptor 3 (Homo sapiens) (P22607 23-806 limits assumed): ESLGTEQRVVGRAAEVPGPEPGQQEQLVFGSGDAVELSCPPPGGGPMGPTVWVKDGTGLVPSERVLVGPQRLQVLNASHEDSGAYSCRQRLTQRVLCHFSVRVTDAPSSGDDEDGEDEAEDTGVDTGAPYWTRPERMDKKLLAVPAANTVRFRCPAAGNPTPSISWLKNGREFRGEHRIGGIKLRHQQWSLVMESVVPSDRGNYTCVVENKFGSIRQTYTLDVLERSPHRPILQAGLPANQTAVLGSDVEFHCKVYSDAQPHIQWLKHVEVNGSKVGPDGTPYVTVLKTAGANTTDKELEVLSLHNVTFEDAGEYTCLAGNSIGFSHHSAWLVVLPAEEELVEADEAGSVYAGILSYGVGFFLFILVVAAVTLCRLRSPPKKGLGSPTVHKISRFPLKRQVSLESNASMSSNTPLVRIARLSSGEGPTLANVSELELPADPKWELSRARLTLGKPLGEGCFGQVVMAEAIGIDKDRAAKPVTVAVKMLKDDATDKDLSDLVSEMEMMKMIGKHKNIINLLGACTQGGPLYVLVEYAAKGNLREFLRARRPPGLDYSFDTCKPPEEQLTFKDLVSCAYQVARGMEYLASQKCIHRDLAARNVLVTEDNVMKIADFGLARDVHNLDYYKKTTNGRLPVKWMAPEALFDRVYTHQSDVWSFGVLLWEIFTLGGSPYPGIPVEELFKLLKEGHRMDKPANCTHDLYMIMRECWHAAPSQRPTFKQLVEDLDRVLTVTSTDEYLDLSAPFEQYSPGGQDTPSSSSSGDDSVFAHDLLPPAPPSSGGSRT

For the molecule `Nc1cccc(-c2cc3c(Oc4cccc(O)c4)ncnc3[nH]2)c1`, the residual activity was found to be 42% in experiment [1]; 2% in experiment [2]; 0% in experiment [3]; 21% in experiment [4]; 2% in experiment [5]; 53% in experiment [6]. Also, the residual activity in experiment [7] stood at 9%; in experiment [8], 72%; in experiment [9], 22%; in [10], 58%.
As to `O=Nc1c(-c2c(O)[nH]c3ccccc23)[nH]c2ccccc12`, the residual activity in experiment [1] is 2%; in experiment [2], 3%; in [3] it was -1%; in experiment [4], 22%; in [5], 2%; in experiment [6], 20%. The residual activity is 2% in experiment [7], 100% in [8], 45% in experiment [9] and 70% in experiment [10].
Turning to `Oc1c2ccccc2c2c3c(cccc13)N=N2`, the residual activity in experiment [1] stood at 9%; in [2], 39%; in [3], 4%; in [4] it was 52%; in [5], 12%; in experiment [6], 72%. The residual activity is 40% in [7], 110% in experiment [8], 89% in experiment [9] and 75% in [10].
Consider `CC#CC(=O)Nc1cc2c(Nc3ccc(F)c(Cl)c3)ncnc2cn1`, for which the residual activity in experiment [1] came to 99%; in [2], 97%; in experiment [3], 80%; in [4], 91%; in [5], 113%; in experiment [6], 86%. For the same molecule, the residual activity was found to be 125% in experiment [7], 116% in experiment [8], 96% in [9] and 108% in experiment [10].
Turning to `CO[C@H]1[C@@H](OC)C[C@H](C)[C@@H](OC)C2=CC(=O)C=C(NC(=O)/C(C)=C/C=C/[C@H](OC)[C@@H](OC(N)=O)/C(C)=C/[C@@H]1C)C2=O`, the residual activity was determined as 91% in experiment [1]; 82% in experiment [2]; 93% in experiment [3]; 104% in [4]; 105% in [5]; 112% in [6]. Moreover, the residual activity in experiment [7] amounted to 102%; in experiment [8] it was 109%; in experiment [9], 94%; in [10] it was 110%.
As to `CC(=O)c1ccc(N2CCOCC2)cc1O`, the residual activity in experiment [1] turned out to be 94%; in [2], 97%; in experiment [6] it was 98%; in [7], 128%.
As for `O=C1NC(=O)c2c1c1c3ccccc3[nH]c1c1[nH]c3cc(Br)ccc3c21`, the residual activity in experiment [1] was 95%; in experiment [2], 90%; in [3], 57%; in experiment [4], 99%; in experiment [5], 82%; in [6], 104%. The residual activity in experiment [7] was determined as 88%; in experiment [8], 94%; in [9] it was 90%; in experiment [10] it was 103%.
Take `c1ccc2c(-c3ccncc3)c[nH]c2c1`: the residual activity in experiment [1] came out at 65%; in experiment [3] it was 90%; in [4], 111%; in [5], 87%; in experiment [8] it was 112%; in [9], 94%. For the same molecule, the residual activity in experiment [10] came out at 109%.
Turning to `CCN(CC)C(=O)c1ccc(Nc2nc(OCC3CCCCC3)c3nc[nH]c3n2)cc1`, the residual activity in experiment [1] came to 12%; in experiment [2], 40%; in [3], 2%; in experiment [4], 56%; in [5] it was 9%; in experiment [6], 49%. Besides, the results for the residual activity in experiment [7] and in experiment [10] were 4% and 53%, respectively.
In the case of `N#CC(C#N)=C(N)/C(C#N)=C/c1ccc(O)cc1`, the residual activity in [1] worked out at 97%; in experiment [2] it was 100%; in experiment [3], 75%; in experiment [6], 99%; in [8], 135%.
In the case of `N#Cc1cnc2cnc(NCc3cccnc3)cc2c1Nc1ccc(F)c(Cl)c1`, the residual activity was 21% in experiment [2]; 12% in experiment [3]; 48% in experiment [4]; 30% in experiment [5]; 38% in [6]; 18% in experiment [7]. The residual activity in [9] is 92%; in [10], 83%.
Take `c1ccc(-c2n[nH]cc2-c2ccnc3ccccc23)nc1`: the residual activity worked out at 80% in experiment [2], 72% in experiment [3], 101% in experiment [4] and 97% in experiment [5].
Take `O=c1c2ccccc2[nH]c(=S)n1CCN1CCC(=C(c2ccc(F)cc2)c2ccc(F)cc2)CC1`: the residual activity worked out at 81% in experiment [1]; 83% in experiment [2]; 49% in [3]; 119% in experiment [4]; 62% in [5]; 123% in experiment [6]. In addition, the residual activity in [7] was found to be 78%; in [9], 81%; in experiment [10] it was 109%.
On to `CC(C)n1cnc2c(NCc3ccccc3)nc(NCCCO)nc21`, for which the residual activity in experiment [1] was found to be 57%; in experiment [2], 104%; in experiment [3], 65%; in experiment [4], 111%; in experiment [5], 87%; in [6], 111%. Further, the residual activity in [7] was found to be 93%; in [8], 104%; in experiment [9], 81%; in experiment [10] it was 102%.
With `CC[n+]1c(/C=C/N(C)c2ccccc2)n(-c2ccccc2)c2ccc(-c3nc4ccccc4s3)cc21`, the residual activity came to 80% in experiment [1]; 99% in experiment [2]; 55% in [3]; 93% in [4]; 123% in experiment [5]; 105% in experiment [6]. The residual activity in experiment [7] was 104%; in [8] it was 101%; in experiment [9], 84%; in [10], 116%.
For the molecule `Cc1cccc(-c2[nH]c(C(C)(C)C)nc2-c2ccc3c(c2)OCO3)n1`, the residual activity in experiment [1] was found to be 95%; in experiment [5] it was 95%; in experiment [7], 129%.
Regarding `CO[C@@H]1[C@H](N(C)C(=O)c2ccccc2)C[C@H]2O[C@]1(C)n1c3ccccc3c3c4c(c5c6ccccc6n2c5c31)C(=O)NC4`, the residual activity in [1] was 37%; in experiment [2], 5%; in experiment [3], -4%; in [4], 21%; in [5], 7%; in experiment [6], 34%. In addition, the residual activity in experiment [7] was 19%; in experiment [8] it was 71%; in [9] it was 41%; in [10], 26%.
Regarding `N#C/C(=C(\N)Sc1ccc(N)cc1)c1ccccc1C(F)(F)F`, the residual activity was 95% in [1]; 112% in experiment [2]; 83% in experiment [3]; 100% in [4]; 102% in [6]; 93% in [7]. The figures for the residual activity in experiment [8], in [9] and in experiment [10] were 86%, 90% and 88%, respectively.
`Cn1nc2c3c(cccc31)C(=O)c1ccccc1-2`: the residual activity in [1] was 65%; in experiment [2], 110%; in experiment [3] it was 66%; in experiment [4], 103%; in experiment [5] it was 76%; in experiment [6], 112%. In addition, the residual activity in experiment [7] came to 77%; in experiment [8], 90%; in experiment [9] it was 88%; in [10], 87%.
